Test results reported in the supplement of paper PMC10338343.
± gives the standard deviation.

How the values were obtained:
[1] = test system: MILI (PIWIL2) piRISC loaded with piRNA #1 (26 nt); experiment: pre-steady-state target cleavage rate (min^-1); guide: piRNA #1 5'p-UGAGGUAGUAGGUUGUAUAGUAUCCA; higher = faster piRNA-guided slicing of the target; conditions: auxiliary factor: 500 nM mouse GTSF1
In short: (§1)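 Cleave-'n-Seq used a transcribed, DNA-blocked target RNA library at 0.1 nM and active affinity-purified piRISC with one synthetic guide at 1 nM, with or without 500 nM GTSF1 partner protein, in HEPES–potassium acetate buffer at 33 °C for 0–8 or 0–960 min. Uncleaved targets were sequenced and normalised to depth and to weakly complementary targets, and three trials were pooled with k3 capped at 0.0001 min^-1. The pre-steady-state cleavage rate was estimated by a burst-and-steady-state fit.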

[2] = test system: EfPiwi piRISC loaded with piRNA #1 (26 nt); experiment: pre-steady-state target cleavage rate (min^-1); auxiliary factor: 500 nM Ephydatia muelleri Gtsf1; guide: piRNA #1 5'p-UGAGGUAGUAGGUUGUAUAGUAUCCA; MIWI and MILI are mouse PIWI proteins and EfPiwi is from a freshwater sponge; tags in brackets are library labels; higher = faster piRNA-guided slicing of the target
In short: as §1

Sequence | pre-steady-state target cleavage rate [1] | pre-steady-state target cleavage rate [2]
GGAGACCAUACUAUUACAACCUACUACCUCA | 0.161 ± 0.013 | 0.0115 ± 0.0046
GGAGUGGAUACUAUACAACCUACUAACUCA | 0.018 ± 0.005 | 0.00991 ± 0.0043
GGAGACCUAUGAUUACAACCUACUCACCUCA | 0.00473 ± 0.0023 | < 0.0001
GGAGACCUAUGUAUACAACCUACAACCACA | 0.0115 ± 0.0032 | < 0.0001
GGAGACCAAACUAUACAUCCUACUACCUCA | 0.168 ± 0.034 | 0.0348 ± 0.013
GGAGACCUUCACUAUACAACCUACUACCUCA | 0.107 ± 0.017 | 0.00775 ± 0.0054
GGAGAGGAUACUAUACAACCUACUAUCCUCA | 0.0143 ± 0.0055 | 0.00536 ± 0.0025
GGAGAGGAUACUAUACAACCUACUACCUUA | 0.19 ± 0.018 | 0.204 ± 0.073
GGAGACGAUACUAAACAACCUUCUACCUCA | 0.00978 ± 0.003 | 0.00427 ± 0.004
GGAGACGAUACUAUACAACCAAGUACCUCA | 0.00441 ± 0.0027 | 0.00215 ± 0.0019
GGAGACCAUACAAUACUACCUACUACCUCA | 0.158 ± 0.019 | 0.00374 ± 0.0037
GGAGUGGAUACUAUACAACCAACUACCUCA | 0.00575 ± 0.0022 | 0.00568 ± 0.002
GGAGUGGAUACAAUACAACCUACAACCUCA | 0.0772 ± 0.01 | 0.00248 ± 0.0013
GGAGACCAUACUAUACACCUACUACCUCA | 0.0288 ± 0.0078 | 0.00694 ± 0.0042
GGAGACCUAUGUAAUACAACCUACUACCUCA | 0.0179 ± 0.0049 | 0.00412 ± 0.0028
GGAGACCAUCUAUACAACCUACUACCUCA | 0.112 ± 0.013 | 0.00903 ± 0.0054
GGAGACCUAAACUAUACAACCUACUACCUCA | 0.148 ± 0.018 | 0.00974 ± 0.0047
GGAGACCUAACGAUACAACCUACUACCUCA | 0.257 ± 0.053 | 0.0136 ± 0.0071
GGAGACGAUACUAUACAACCUCUACCUCA | 0.0213 ± 0.0044 | 0.00608 ± 0.0025
GGAGACCUAACUAUACAACCUACUACAUCA | 0.0477 ± 0.014 | 0.0146 ± 0.0083

Sequence | pre-steady-state target cleavage rate [1] | pre-steady-state target cleavage rate [2]
GGAGACGAUACUAUACAACCUACUUCCACA | 0.0194 ± 0.0082 | 0.00373 ± 0.0021
GGAGAGGAUACUUUACAACCUACAACCUCA | 0.11 ± 0.016 | 0.00228 ± 0.0015
GGAGACGAUUCUAUACAACCUACUACCUCA | 0.209 ± 0.013 | 0.0774 ± 0.03
GGAGUCCAUACUAUACAACCUACUACCUCA | 0.181 ± 0.015 | 0.0575 ± 0.019
GGAGACGAAACUAAACAACCUACUACCUCA | 0.145 ± 0.022 | 0.00324 ± 0.0032
GGAGACGAUACUAUGCAACCUACUACCUCA | 0.21 ± 0.014 | 0.0141 ± 0.0066
GGAGACCUAAUCUAUACAACCUACUACCUCA | 0.11 ± 0.024 | 0.297 ± 0.099
GGAGACGAUACUAUACAACCUACUUGCUCA | 0.155 ± 0.052 | 0.00371 ± 0.0014
GGAGUGGAUACUAUACAACCUCUACCUCA | 0.0226 ± 0.0033 | 0.0673 ± 0.023
GGAGACGAUACUAUUCAACCUACUACGUCA | 0.0915 ± 0.011 | 0.00311 ± 0.0016
GGAGUGGAUACUAUACAUGCUACUACCUCA | 0.109 ± 0.0081 | 0.00896 ± 0.0037
GGAGAGGAUACUAUUCAAGCUACUACCUCA | 0.131 ± 0.014 | 0.00323 ± 0.002
GGAGACCUAACUACACAACCUACUACCUCA | 0.166 ± 0.039 | 0.00487 ± 0.0033
GGAGACCUAACUAUACAACGUACUACCUCA | 0.0137 ± 0.0057 | 0.00454 ± 0.0022
GGAGACGAUACUAUACAACUUACUACCUCA | 0.0232 ± 0.0039 | 0.0183 ± 0.0077
GGAGACCUAACUAUACAACCUACUACCUUA | 0.12 ± 0.028 | 0.0211 ± 0.0092
GGAGACCUUACUAUACAACCUACUACCUCA [g2:g22:cont:t1A] | 0.165 ± 0.018 | 0.0238 ± 0.0084
GGAGACGAUACUAUACAACCUAAUACCUCA | 0.103 ± 0.015 | 0.00553 ± 0.0025
GGAGACCUAACAUACAACCUACUACCUCA | 0.0208 ± 0.009 | 0.0097 ± 0.005
GGAGAAGAUACUAUACAACCUACUACCUCA | 0.22 ± 0.016 | 0.0965 ± 0.035

Sequence | pre-steady-state target cleavage rate [1] | pre-steady-state target cleavage rate [2]
GGAGACCUAUGUAUACAACCUACUACCUCU [g2:g19:cont:t1U] | 0.0508 ± 0.0069 | 0.404 ± 0.18
GGAGACCUAAGAAUACAACCUACUACCUCA | 0.0112 ± 0.0044 | 0.00727 ± 0.0035
GGAGUGGAUACUAUACAACGUACUACCUGA | 0.0131 ± 0.0034 | 0.00457 ± 0.0015
GGAGACCAUACUAUACAACCUACAUACCUCA | 0.146 ± 0.018 | 0.00306 ± 0.0029
GGAGACCAUUCUAUACAACCUAGUACCUCA | 0.0977 ± 0.022 | 0.00433 ± 0.0024
GGAGACGAUACUAUACUACGUACUACCUCA | 0.0345 ± 0.004 | 0.00413 ± 0.0027
GGAGUGGAUACUAUAGAACCUACUACCUCA | 0.178 ± 0.0098 | 0.00377 ± 0.0019
GGAGUGGAUAGUAUACUACCUACUACCUCA | 0.113 ± 0.0097 | 0.00287 ± 0.0021
GGAGUGCAUACUAUACAACCUACUACCUGA | 0.09 ± 0.011 | 0.00576 ± 0.0029
GGAGUGGAUUCUAUACAACCUAGUACCUCA | 0.0634 ± 0.011 | 0.00168 ± 0.0013
GGAGUGGAUACUAUACAACCUACUACGUCA | 0.0515 ± 0.0063 | 0.00568 ± 0.0024
GGAGACAAUACUAUACAACCUACUACCUCA | 0.253 ± 0.021 | 0.0606 ± 0.023
GGAGACCAUACUAUACAACCUACUACCUGCA | 0.213 ± 0.023 | 0.00318 ± 0.002
GGAGACCUAACUAUACAACCUACUACUCUCA | 0.208 ± 0.028 | 0.00491 ± 0.0044
GGAGACGAUUCUAUACAACCUUCUACCUCA | 0.0216 ± 0.0072 | 0.00518 ± 0.0027
GGAGAGGAUUGAAUACAACCUACUACCUCA | 0.0664 ± 0.0088 | 0.00721 ± 0.0044
GGAGACGAUACUUUACAACCUACUACCUCA | 0.189 ± 0.013 | 0.00691 ± 0.0033
GGAGACCUAUGUAUACAACCUACUACUCUCA | 0.117 ± 0.013 | < 0.0001
GGAGUGGUUACUAUACAACCUACUACCUGA | 0.0722 ± 0.01 | 0.00386 ± 0.0014
GGAGACGAUACUAUACAAGGUACUACCUCA | 0.0884 ± 0.013 | 0.00393 ± 0.0023
